# Values joined by “and” are separate entries in the source; they are usually repeats but may differ in a detail not shown here. Identical values can stand only once. Among all 5,500 compounds or so, about 2,000 (36%) were called active. Roughly 18% stayed inconclusive and do not appear here. The list shows a part of the results. Unmarked numbers belong to inactive results. No stated cut-off is given here; in the data, active means normalized growth mostly below about 0.91 (no sharp cut-off); inconclusive means no clear call, values can overlap the other calls; inactive means mostly above about 0.92.
# Test: chemical genetic growth profiling, strain panel (AID 1159580);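 further: tested at 20 µM; growth read once vehicle control cultures reached saturation at 30 °C; 1 = growth at the plate median or of vehicle wells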
# Conditions: S. cerevisiae deletion strains, growth OD
smiles,measurement,setting,value
C[C@H](CCC(=O)O)[C@H]1CCC2C3C(=O)CC4CC(=O)CC[C@]4(C)C3CC(=O)[C@@]21C (some centres not stated),normalized growth,"locus YAL021C, strain ccr4, stronger effect = lower value",0.908
same,normalized growth,"locus YAL026C, strain drs2, stronger effect = lower value",0.99
same,normalized growth,"locus YAL030W, strain snc1, stronger effect = lower value",0.963
same,normalized growth,"locus YBL061C, strain skt5, stronger effect = lower value",0.99
same,normalized growth,"locus YBR009C, strain hhf1, stronger effect = lower value",0.992
same,normalized growth,"locus YBR021W, strain FUR4, stronger effect = lower value",1.01
same,normalized growth,"locus YBR023C, strain chs3, stronger effect = lower value",0.987
same,normalized growth,"locus YBR171W, strain sec66, stronger effect = lower value",0.956
same,normalized growth,"locus YBR229C, strain ROT2, stronger effect = lower value",1.01
same,normalized growth,"locus YBR231C, strain swc5, stronger effect = lower value",0.967
same,normalized growth,"locus YBR279W, strain paf1, stronger effect = lower value",0.994
same,normalized growth,"locus YCL011C, strain gbp2, stronger effect = lower value",0.991
same,normalized growth,"locus YCL016C, strain dcc1, stronger effect = lower value",1.02
same,normalized growth,"locus YCL029C, strain bik1, stronger effect = lower value",1.01
same,normalized growth,"locus YCL061C, strain MRC1, stronger effect = lower value",0.972
same,normalized growth,"locus YCL069W, strain vba3, stronger effect = lower value",0.978
same,normalized growth,"locus YCR088W, strain abp1, stronger effect = lower value",0.987
same,normalized growth,"locus YDL005C, strain med2, stronger effect = lower value",0.952
same,normalized growth,"locus YDL035C, strain GPR1, stronger effect = lower value",1.02
same,normalized growth,"locus YDL040C, strain nat1, stronger effect = lower value",0.976
same,normalized growth,"locus YDL074C, strain BRE1, stronger effect = lower value",1
same,normalized growth,"locus YDL101C, strain DUN1, stronger effect = lower value",1.01
same,normalized growth,"locus YDL134C, strain PPH21, stronger effect = lower value",1.02
same,normalized growth,"locus YDL185W, strain tfp1, stronger effect = lower value",1.01
same,normalized growth,"locus YDL192W, strain arf1, stronger effect = lower value",1
same,normalized growth,"locus YDR001C, strain nth1, stronger effect = lower value",0.969
same,normalized growth,"locus YDR069C, strain doa4, stronger effect = lower value",0.951
same,normalized growth,"locus YDR101C, strain arx1, stronger effect = lower value",1.02
same,normalized growth,"locus YDR137W, strain rgp1, stronger effect = lower value",0.999
same,normalized growth,"locus YDR159W, strain sac3, stronger effect = lower value",0.937
same,normalized growth,"locus YDR162C, strain NBP2, stronger effect = lower value",1.02
same,normalized growth,"locus YDR195W, strain ref2",0.937
same,normalized growth,"locus YDR297W, strain sur2, stronger effect = lower value",0.981
same,normalized growth,"locus YDR318W, strain mcm21, stronger effect = lower value",1
same,normalized growth,"locus YDR334W, strain swr1, stronger effect = lower value",0.957
same,normalized growth,"locus YDR335W, strain msn5, stronger effect = lower value",0.978
same,normalized growth,"locus YDR388W, stronger effect = lower value",1
same,normalized growth,"locus YDR392W, strain spt3, stronger effect = lower value",1.06
same,normalized growth,"locus YDR502C, strain sam2, stronger effect = lower value",0.998
same,normalized growth,"locus YEL003W, strain gim4, stronger effect = lower value",0.979
same,normalized growth,"locus YEL037C, strain rad23, stronger effect = lower value",0.983
same,normalized growth,"locus YEL061C, strain CIN8 (second series), stronger effect = lower value",0.962
same,normalized growth,"locus YEL061C, strain CIN8, stronger effect = lower value",1.01
same,normalized growth,"locus YER015W, strain faa2, stronger effect = lower value",0.991
same,normalized growth,"locus YER016W, strain bim1, stronger effect = lower value",1.04
same,normalized growth,"locus YER110C, stronger effect = lower value",1.01
same,normalized growth,"locus YER111C, strain swi4, stronger effect = lower value",0.974
same,normalized growth,"locus YER155C, strain BEM2 (second series), stronger effect = lower value",0.961
same,normalized growth,"locus YER155C, strain BEM2, stronger effect = lower value",1
same,normalized growth,"locus YER167W, strain BCK2, stronger effect = lower value",1.01
same,normalized growth,"locus YFR010W, strain ubp6, stronger effect = lower value",0.965
same,normalized growth,"locus YGL078C, strain dbp3, stronger effect = lower value",1.01
same,normalized growth,"locus YGL086W, strain mad1, stronger effect = lower value",1.01
same,normalized growth,"locus YGL167C, strain pmr1, stronger effect = lower value",0.947
same,normalized growth,"locus YGL173C, strain kem1, stronger effect = lower value",0.962
same,normalized growth,"locus YGL227W, strain vid30, stronger effect = lower value",0.97
same,normalized growth,"locus YGL240W, strain doc1, stronger effect = lower value",0.948
same,normalized growth,"locus YGL248W, strain PDE1, stronger effect = lower value",1
same,normalized growth,"locus YGL253W, strain hxk2, stronger effect = lower value",1
same,normalized growth,"locus YGR135W, strain pre9, stronger effect = lower value",0.994
same,normalized growth,"locus YGR252W, strain gcn5, stronger effect = lower value",0.972
same,normalized growth,"locus YHR013C, strain ard1, stronger effect = lower value",1
same,normalized growth,"locus YHR027C, strain rpn1, stronger effect = lower value",0.988
same,normalized growth,"locus YHR030C, strain SLT2, stronger effect = lower value",1.01 and 1.03
same,normalized growth,"locus YHR079C, strain IRE1 (second series), stronger effect = lower value",0.997
same,normalized growth,"locus YHR079C, strain IRE1, stronger effect = lower value",1
same,normalized growth,"locus YHR094C, strain hxt1, stronger effect = lower value",1.01
same,normalized growth,"locus YHR129C, strain ARP1, stronger effect = lower value",1.01
same,normalized growth,"locus YHR142W, strain chs7, stronger effect = lower value",0.957
same,normalized growth,"locus YHR200W, strain rpn10, stronger effect = lower value",1
same,normalized growth,"locus YIL066C, strain RNR3, stronger effect = lower value",1.02
same,normalized growth,"locus YIL073C, strain SPO22, stronger effect = lower value",1.01
same,normalized growth,"locus YIL125W, strain kgd1, stronger effect = lower value",1.01
same,normalized growth,"locus YIR030C, strain dcg1, stronger effect = lower value",1.01
same,normalized growth,"locus YJL092W, strain hpr5, stronger effect = lower value",0.971
same,normalized growth,"locus YJL095W, strain BCK1 (second series), stronger effect = lower value",0.969
same,normalized growth,"locus YJL095W, strain BCK1, stronger effect = lower value",1 and 1.02
same,normalized growth,"locus YJL115W, strain asf1, stronger effect = lower value",0.978
same,normalized growth,"locus YJL129C, strain trk1, stronger effect = lower value",0.962
same,normalized growth,"locus YJL134W, strain LCB3, stronger effect = lower value",1.01
same,normalized growth,"locus YJL154C, strain vps35, stronger effect = lower value",0.958
same,normalized growth,"locus YJL164C, strain tpk1, stronger effect = lower value",1.01
same,normalized growth,"locus YJL166W, strain qcr8, stronger effect = lower value",0.916
same,normalized growth,"locus YJL168C, strain set2, stronger effect = lower value",1
same,normalized growth,"locus YJL187C, strain SWE1 (second series), stronger effect = lower value",1.01
same,normalized growth,"locus YJR043C, strain POL32, stronger effect = lower value",1.01
same,normalized growth,"locus YJR066W, strain TOR1, stronger effect = lower value",0.971
same,normalized growth,"locus YJR075W, strain HOC1, stronger effect = lower value",1.02
same,normalized growth,"locus YKL009W, strain mrt4, stronger effect = lower value",0.992
same,normalized growth,"locus YKL068W, stronger effect = lower value",1.01
same,normalized growth,"locus YKL085W, strain MDH1 (second series), stronger effect = lower value",1.02
same,normalized growth,"locus YKL085W, strain MDH1, stronger effect = lower value",1.02
same,normalized growth,"locus YKL160W, strain elf1, stronger effect = lower value",0.985
same,normalized growth,"locus YKR001C, strain vps1, stronger effect = lower value",1.01
same,normalized growth,"locus YKR026C, strain gcn3, stronger effect = lower value",0.972
same,normalized growth,"locus YLL001W, strain dnm1, stronger effect = lower value",0.923
same,normalized growth,"locus YLL026W, stronger effect = lower value",0.987
same,normalized growth,"locus YLL041C, strain sdh2, stronger effect = lower value",0.978
same,normalized growth,"locus YLR027C, strain aat2, stronger effect = lower value",0.993
same,normalized growth,"locus YLR039C, strain RIC1, stronger effect = lower value",0.955
same,normalized growth,"locus YLR058C, strain SHM2, stronger effect = lower value",1.01
same,normalized growth,"locus YLR102C, strain apc9, stronger effect = lower value",0.999
same,normalized growth,"locus YLR113W, strain HOG1, stronger effect = lower value",1.03
same,normalized growth,"locus YLR221C, strain rsa3, stronger effect = lower value",1.04
same,normalized growth,"locus YLR258W, strain gsy2, stronger effect = lower value",0.982
same,normalized growth,"locus YLR262C, strain YPT6 (second series), stronger effect = lower value",0.926
same,normalized growth,"locus YLR262C, strain YPT6, stronger effect = lower value",1.05
same,normalized growth,"locus YLR268W, strain sec22, stronger effect = lower value",1
same,normalized growth,"locus YLR320W, strain mms22, stronger effect = lower value",1
same,normalized growth,"locus YLR330W, strain CHS5, stronger effect = lower value",1.01
same,normalized growth,"locus YLR342W, strain FKS1 (second series), stronger effect = lower value",1
same,normalized growth,"locus YLR342W, strain FKS1, stronger effect = lower value",0.972
same,normalized growth,"locus YLR357W, strain rsc2, stronger effect = lower value",0.917
same,normalized growth,"locus YLR370C, strain arc18, stronger effect = lower value",0.987
same,normalized growth,"locus YLR371W, strain rom2, stronger effect = lower value",1
same,normalized growth,"locus YLR384C, strain iki3, stronger effect = lower value",0.976
same,normalized growth,"locus YLR418C, strain cdc73, stronger effect = lower value",0.981
same,normalized growth,"locus YML016C, strain PPZ1, stronger effect = lower value",1.01
same,normalized growth,"locus YML032C, strain rad52, stronger effect = lower value",0.994
same,normalized growth,"locus YML120C, strain ndi1, stronger effect = lower value",0.967
same,normalized growth,"locus YML124C, strain tub3, stronger effect = lower value",0.995
same,normalized growth,"locus YMR058W, strain fet3, stronger effect = lower value",0.976
same,normalized growth,"locus YMR078C, strain ctf18, stronger effect = lower value",1.01
same,normalized growth,"locus YMR125W, strain sto1, stronger effect = lower value",0.93
same,normalized growth,"locus YMR129W, stronger effect = lower value",0.993
same,normalized growth,"locus YMR205C, strain PFK2, stronger effect = lower value",0.953
same,normalized growth,"locus YMR223W, strain ubp8, stronger effect = lower value",1
same,normalized growth,"locus YMR231W, strain pep5, stronger effect = lower value",0.906 (active)
same,normalized growth,"locus YMR307W, strain GAS1, stronger effect = lower value",1.05
same,normalized growth,"locus YNL067W, strain RPL9B, stronger effect = lower value",1.01
same,normalized growth,"locus YNL071W, strain lat1, stronger effect = lower value",0.975
same,normalized growth,"locus YNL153C, strain GIM3, stronger effect = lower value",0.996
same,normalized growth,"locus YNL183C, strain NPR1, stronger effect = lower value",0.982
same,normalized growth,"locus YNL209W, strain ssb2, stronger effect = lower value",0.99
same,normalized growth,"locus YNL233W, strain BNI4, stronger effect = lower value",1.01
same,normalized growth,"locus YNL248C, strain rpa49, stronger effect = lower value",1
same,normalized growth,"locus YNL250W, strain rad50, stronger effect = lower value",0.995
same,normalized growth,"locus YNL271C, strain bni1, stronger effect = lower value",0.996
same,normalized growth,"locus YNL298W, strain CLA4, stronger effect = lower value",1
same,normalized growth,"locus YNL307C, strain MCK1, stronger effect = lower value",1
same,normalized growth,"locus YNL322C, strain KRE1 (second series), stronger effect = lower value",0.975
same,normalized growth,"locus YNL322C, strain KRE1, stronger effect = lower value",1.02
same,normalized growth,"locus YNR049C, strain mso1, stronger effect = lower value",0.983
same,normalized growth,"locus YNR052C, strain pop2, stronger effect = lower value",1
same,normalized growth,"locus YOL012C, strain htz1",1.17
same,normalized growth,"locus YOL147C, strain pex11, stronger effect = lower value",1.01
same,normalized growth,"locus YOR001W, strain rrp6, stronger effect = lower value",0.965
same,normalized growth,"locus YOR061W, strain CKA2, stronger effect = lower value",1.01
same,normalized growth,"locus YOR069W, strain VPS5, stronger effect = lower value",1.01
same,normalized growth,"locus YOR070C, strain gyp1, stronger effect = lower value",0.995
same,normalized growth,"locus YOR080W, strain dia2, stronger effect = lower value",0.947
same,normalized growth,"locus YOR083W, strain WHI5, stronger effect = lower value",0.964
same,normalized growth,"locus YOR106W, strain vam3, stronger effect = lower value",0.924
same,normalized growth,"locus YOR136W, strain idh2, stronger effect = lower value",1
same,normalized growth,"locus YOR144C, strain elg1, stronger effect = lower value",1.01
same,normalized growth,"locus YOR184W, strain ser1, stronger effect = lower value",0.999
same,normalized growth,"locus YOR231W, strain MKK1, stronger effect = lower value",1.03
same,normalized growth,"locus YOR265W, strain rbl2, stronger effect = lower value",0.971
same,normalized growth,"locus YOR270C, strain vph1, stronger effect = lower value",0.988
same,normalized growth,"locus YOR290C, strain snf2, stronger effect = lower value",1.02
same,normalized growth,"locus YOR316C, strain cot1, stronger effect = lower value",1.01
same,normalized growth,"locus YPL051W, strain arl3, stronger effect = lower value",1.02
same,normalized growth,"locus YPL055C, strain LGE1, stronger effect = lower value",1.02
same,normalized growth,"locus YPL078C, strain atp4, stronger effect = lower value",0.929
same,normalized growth,"locus YPL106C, strain sse1, stronger effect = lower value",0.94
same,normalized growth,"locus YPL240C, strain hsp82, stronger effect = lower value",0.989
same,normalized growth,"locus YPL256C, strain CLN2, stronger effect = lower value",1.04
same,normalized growth,"locus YPR119W, strain clb2, stronger effect = lower value",1.01
same,normalized growth,"locus YPR141C, strain kar3, stronger effect = lower value",1.01
same,normalized growth,"locus YPR163C, strain tif3, stronger effect = lower value",1
same,normalized growth,"locus YPR167C, strain met16, stronger effect = lower value",1
same,normalized growth,"strain wtn01, stronger effect = lower value",0.988

# — PubChem BioAssay AID1159580 (chemical genetic matrix, 2015)
